DT40 TDP1 CPT: qHTS for Inhibitors of human tyrosyl-DNA phosphodiesterase 1 (TDP1): qHTS in cells in presence of CPT. Potency, µM (titrated, usually from 46.2 µM), for inactives: top-dose activity change, negative = growth inhibition, actives largely listed as inhibitors. chicken DT40 Tdp1-/-;hTDP1 cells + 20 nM CPT, ATP luminescence, 48 h. AID 686979, 2013. 12% of 420,000 active; also: nearly all actives have a fitted effect of over 55% in size
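Chicken DT40 Tdp1-/- cells stably complemented with human TDP1 were seeded at 400 cells/well in medium containing 20 nM camptothecin, exposed to pin-transferred compounds, and grown at 37 °C for at least 48 hr. Viability was read as ATP luminescence.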
TDP1 cell noCPT: qHTS for Inhibitors of human tyrosyl-DNA phosphodiesterase 1 (TDP1): qHTS in cells in absence of CPT. DT40 Tdp1-/- hTDP1 cells, no CPT, ATP luminescence, 48 h. Potency, µM (titrated, usually from 46.2 µM), for the others: at the highest dose activity change, negative = growth inhibition, actives largely listed as inhibitors. 15% of 420,000 active; also: nearly all actives have a fitted effect of over 55% in size
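No-CPT arm: Tdp1-/-;hTDP1 DT40 cells (400/well) plus compounds, incubated ≥48 hr at 37 °C. Readout CellTiter-Glo luminescence.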
PLK1 PBD inh: qHTS for Inhibitors of PLK1-PDB (polo-like kinase 1 - polo-box domain): Primary Screen; Serine/threonine-protein kinase PLK1 (Homo sapiens), P53350; Plk1 PBD binding of FITC phosphopeptide, fluorescence polarization; Potency, µM, for the others: max response, negative = inhibition, actives largely listed as inhibitors; 2.8% of 360,000 active; also: series mostly up to about 57 µM; nearly all actives have a fitted effect of over 65% in size
VDR inhibitor: Inhibitors of the vitamin D receptor (VDR): qHTS; Vitamin D3 receptor (Homo sapiens), P11473; VDR-SRC2-3 peptide fluorescence polarization, 2 h; Potency, µM, for the others: max response, negative = inhibition, actives largely listed as inhibitors; 0.93% of 400,000 active; AID 504847, 2011
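Fluorescence polarization assay measuring small-molecule disruption of VDR binding to the coregulator peptide SRC2-3. Compounds were pin-transferred (23 nl) into the reagent mix and incubated 2 h at room temperature before reading.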
TDP1 inh: qHTS Assay for Inhibitors of Tyrosyl-DNA Phosphodiesterase (TDP1) | recombinant TDP1, AlphaScreen DNA substrate cleavage | Potency, µM (doses to about 130 µM), for the others: at the highest dose activity change, negative = inhibition, hits mostly inhibitors | 0.28% of 350,000 active; also: nearly all actives have a fitted effect of over 40% in size
Target sequence (Q9NUW8 whole entry, looked up): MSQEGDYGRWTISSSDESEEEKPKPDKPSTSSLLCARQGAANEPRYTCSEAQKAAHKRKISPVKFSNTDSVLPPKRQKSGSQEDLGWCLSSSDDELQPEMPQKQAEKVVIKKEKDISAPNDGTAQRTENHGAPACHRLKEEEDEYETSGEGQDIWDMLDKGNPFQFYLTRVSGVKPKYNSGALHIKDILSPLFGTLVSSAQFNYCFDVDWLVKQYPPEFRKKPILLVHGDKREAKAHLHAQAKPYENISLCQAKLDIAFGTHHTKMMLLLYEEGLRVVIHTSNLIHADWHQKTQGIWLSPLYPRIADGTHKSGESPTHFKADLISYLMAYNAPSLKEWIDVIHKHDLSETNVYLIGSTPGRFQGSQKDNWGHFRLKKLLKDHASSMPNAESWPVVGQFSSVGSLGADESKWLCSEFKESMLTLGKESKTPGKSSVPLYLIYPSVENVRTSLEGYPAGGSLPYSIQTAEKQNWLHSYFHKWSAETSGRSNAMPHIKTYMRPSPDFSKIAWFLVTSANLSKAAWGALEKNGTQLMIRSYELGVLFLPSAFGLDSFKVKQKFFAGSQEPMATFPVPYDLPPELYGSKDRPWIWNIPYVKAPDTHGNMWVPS
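Signal: AlphaScreen proximity between streptavidin donor and anti-FITC acceptor beads on intact substrate. Reaction: Tdp1 1 nM, substrate 15 nM final, 5 min RT after 15 min compound preincubation.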
GCN5L2 inh: qHTS Assay for Inhibitors of GCN5L2; GCN5L2 HAT assay, ThioGlo1 CoA-SH fluorescence; AID 504327, 2011; 0.21% of 390,000 active; Potency, µM (series often up to 58.9 µM), without a hit: at the top dose activity change, negative = inhibition, actives largely listed as inhibitors; Histone acetyltransferase KAT2A (Homo sapiens), Q92830
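GCN5L2 (20 nM) in 50mM HEPES pH 7.5, 0.1mM EDTA, 0.01% Tween-20 preincubated 15 min with compounds at room temperature. Reaction started with H3(1-25) 75uM, acetyl-CoA 70uM, ThioGlo1 50uM; CoA-thiol fluorescence (Ex340/Em540) read at 0 and 20 min.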
The depositor's hits bear a star; ? = inconclusive; . = no result shown; [ ] = remark or other dose. Compounds with a hit are over-represented: about 18% of the library has one in this group of screens. Calls follow the shape of the dose curve; as a rule, active = well fitted curve in the direction sought with a large enough effect; inconclusive = small, poorly fitted or top-dose-only effect, or another doubt; inactive = no such curve, though single readings can be large; an effect the other way counts as inactive or inconclusive. % is scaled to controls: 0 for no effect and ±100 for the full control effect; potency is read from the fitted curve at half-maximal effect.

SMILES | DT40 TDP1 CPT | TDP1 cell noCPT | PLK1 PBD inh | VDR inhibitor | TDP1 inh | GCN5L2 inh
COCC(=O)Nc1cc(C(=O)N2CCOc3ccccc3C2)cc2nc(-c3cccnc3)n(C)c12 | -11%[9.04 µM] | -9% | . | . | . | .
CCN(CC)S(=O)(=O)c1ccc2c(c1)c(=O)c(C(=O)N1CCN(c3cccc(C)c3)C(C)C1)cn2C (stereo unspecified) | -26% | ? | . | -23% | -5% | -3%
CCOc1ccc(NC(=O)c2oc3ccccc3c2NC(=O)c2ccc(OC)cc2OC)cc1 | 23µM* | 18µM* | . | 0% | 4% | -9%
Cc1ccc(-c2cc(C(=O)NCC(c3ccccc3)N(C)C)c3ccccc3n2)o1 (stereo unspecified) | ? | ? | -17% | -8% | 0% | -22%
Cc1cccc(Nc2c(-c3ccsc3)nc3nc(C)cc(C)n23)c1 | ? | ? | . | 4% | 2% | -6%
Cc1c(C(=O)NCc2ccccc2Cl)cccc1-n1cnc2cccnc21 | 18µM* | 23µM* | . | 5% | 6% | -2%
CC(NS(=O)(=O)c1ccc(Br)cc1)C(=O)NCCc1ccccc1 (stereo unspecified) | 10% | -5% | -4% | 7% | 3% | 3%
CCOC(=O)C1C(=O)C=C(Nc2ccccc2F)CC1c1ccccc1 (stereo unspecified) | -11% | ? | -5% | -25% | -5% | -7%
C#CCN(C[C@H]1[C@H](OC(=O)NCc2ccccc2)[C@H](OC(=O)NCc2ccccc2)C[C@@H](C(=O)OC)[C@H]1C(=O)OC)S(=O)(=O)c1ccc(C)cc1 | -107% | -105% | -6% | . | . | .
CC1(C(=O)NCc2cccc3ccccc23)CCN1Cc1ccccc1OC(F)F (stereo unspecified) | 21µM* | 15µM* | 1% | . | . | .
Oc1cccc2c(NC(=S)Nc3ccc(OC(F)F)cc3)cccc12 | -59% | 18µM* | 0% | -6% | 1% | -7%
C/C(=N\NC(=O)c1csc(C)c1C)c1ccco1 | 10µM* | 21µM* | -1% | 1% | 0% | -3%
CC1CCCN(C2=C(NS(=O)(=O)c3ccc(Br)cc3)C(=O)c3ccccc3C2=O)C1 (stereo unspecified) | ? | 12µM* | ? | -22% | . | -19%
CCOC(=O)c1ccc(NC(=O)c2c(C)oc3nc(C)nc(N4CCCC4)c23)cc1 | ? | ? | . | 12% | -1% | -8%
O=C(COc1ccccc1Cl)Nc1nc(-c2ccncc2)cs1 | 15µM* | 16µM* | -7% | -2% | -7% | -4%
CCn1cc(C(=O)O)c(=O)c2cc(F)c(N3CCN(C(=S)NC(=O)c4ccc(F)cc4)CC3)cc21 | ? | ? | -20% | 30% | . | -2%
Cc1ccc(C(=O)Oc2cc(-c3ccccc3)no2)cc1 | -3% | 1% | -15% | 3% | 1% | -7%[0.501 µM]
O=c1c(O)c(-c2ccccc2)oc2cc(O)ccc12 | ? | ? | . | 0% | 13%[56.1 µM] | ?
Cc1ccccc1Nc1oc(-c2ccccc2)nc1-c1cccc2ccccc12 | . | . | . | 13% | -1% | .
COc1ccc(Nc2cc(C(=O)NCCCN(C)Cc3ccccc3)c3ccccc3n2)c(OC)c1 | 15µM* | 13µM* | . | 2% | 9% | 0%

Compound activity from PubChem BioAssay.
